We go through 88 molecules from PubChem BioAssay AID1259417 (TB Discovery Research, Infectious Disease Research Institute, 2018).

The term inhibition denotes the change of the read-out against control, counted positive when it falls.

The campaign covered roughly 1,100 compounds. About 760 (69%) were called active. How the calls were made is not given here. The set was probably picked from earlier hits. The list shows a part of the results.

The assay in a line: M. tuberculosis growth inhibition, HTS (AID 1259417).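 Further: bacteria grown with compound for 5 days at 37 °C.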 Conditions: stronger effect = higher value, concentration not given here.
Setting [1] is: M. tuberculosis DsRed fluorescence growth inhibition.
Where [2] appears, read: M. tuberculosis growth inhibition.

For the molecule `Cc1ccc(CSCC(=O)Nc2ccc(Cl)c(Cl)c2)cc1`, the inhibition by setting is: under setting [1], 2.65% (inactive); under setting [2], 11.4%.
`CCOC(=O)CSc1ncnc2c1cnn2-c1ccccc1`: the inhibition is 13.4% (active) under setting [1] and 70.7% under setting [2].
The like results for `CCOc1cccc(N2C(=O)CC(SC(N)=NN=C(C)c3ccc(Cl)s3)C2=O)c1` (stereo unspecified) were, in that order, 6.46% (inactive) and -10.4%.
On the same counts, the results for `O=C(c1ccco1)N(CCCn1ccnc1)c1nc2c(F)cc(F)cc2s1` are 97.5% (active) and 98.1%.
The like results for `CCCC(=O)Nc1cccc(-c2nc3ccccc3c(=O)o2)c1` were, in that order, 29.1% (active) and 52%.
Take `COC(=O)CSc1ccc2c(N)c(C(=O)OC)sc2c1`: the inhibition by setting is: under setting [1], 43.5% (active); under setting [2], 77.1%.
Consider `CCn1ccnc1CN(C)Cc1cn(-c2cccc(C)c2)nc1-c1cccc(F)c1`, for which the inhibition is, setting by setting: under setting [1], 18.2% (inactive); under setting [2], 15.5%.
On the same counts, the results for `Nc1ccccc1NCCOc1ccccc1` are 98.3% (active) and 98.7%.
The like results for `O=C1Nc2ccccc2/C1=N/N=C/C1=C(N2CCOCC2)C(=C\c2ccccc2)/CC1` were, in that order, -1.05% (inactive) and -11.8%.
The like results for `COc1ccccc1C(=O)Nc1nnc(-c2cc(C)ccc2C)o1` were, in that order, -3.37% (inactive) and -7.24%.
As to `Cc1ccc2c(c1)c(-c1ccccc1)c(-c1ccccc1)n2CC(O)CN1CCN(CCO)CC1` (stereo unspecified), the inhibition is 23.8% (inactive) under setting [1] and 13.1% under setting [2].
The like results for `CCOC(=O)N1CCN(CCC(=O)c2ccc(Cl)cc2)CC1` were, in that order, 25.5% (active) and 58.7%.
On the same counts, the results for `Cc1ccc(C)c(-c2nnc(NC(=O)C3CC3)o2)c1` are 51.8% (active) and 83.4%.
The like results for `Cc1cc(OCCCCn2ccnc2)cc(C(C)C)c1` were, in that order, 100% (active) and 100%.
Turning to `CSc1ncnc2c1ncn2CC(=O)Nc1ccc(C)c(C)c1`, the inhibition is 32.5% (active) under setting [1] and 19.8% under setting [2].
On the same counts, the results for `CCc1nc2ccccc2n1CCCOc1ccccc1` are 100% (active) and 101%.
As for `CCN(CC)S(=O)(=O)c1ccc(Cl)c(C(=O)Oc2cccc3cccnc23)c1`, the inhibition runs as follows: under setting [1], 100% (active); under setting [2], 99.3%.
The like results for `CCOC(=O)C(C#N)=Cc1ccc(-c2ccc(F)cc2)o1` were, in that order, 2.37% (active) and 87.5%.
On the same counts, the results for `Cc1nc(SCc2csc(C)n2)c2c3c(sc2n1)CCCC3` are 13.5% (inactive) and -7.63%.
The like results for `CCC(C)Oc1ccc(C(=O)NC(=S)Nc2ccc3c(c2)COC3=O)cc1` (stereo unspecified) were, in that order, 30.7% (active) and 25.2%.
In the case of `Cn1nc([N+](=O)[O-])nc1Sc1ncnn1-c1ccccc1`, the inhibition by setting is: under setting [1], 97.1% (active); under setting [2], 95%.
`COc1ccccc1-c1coc2cc(OCC(=O)OC3CCCCC3)ccc2c1=O`: the inhibition under setting [1] was 40.7% (active) and the inhibition under setting [2] is 66.9%.
On the same counts, the results for `CCC(C)NCCOc1ccc(C(C)(C)c2ccccc2)cc1` (stereo unspecified) are 98% (active) and 94.4%.
On the same counts, the results for `Cc1cc(C)c2[nH]c3ccccc3c2n1` are 100% (active) and 101%.
On the same counts, the results for `Cc1ccccc1OC(=O)c1sc2ccccc2c1Cl` are 25.5% (active) and 64.7%.
Regarding `N#CC(=CNc1ccccc1)c1nc2ccccc2[nH]1`, the inhibition runs as follows: under setting [1], 34.4% (active); under setting [2], 48.7%.
On the same counts, the results for `CCn1ccnc1CN(C)Cc1cn(-c2ccc(C)cc2)nc1-c1cccc(C)c1` are 14.8% (inactive) and 8.21%.
On the same counts, the results for `CCOC(=O)CSc1n[nH]c(-c2ccc(Cl)cc2)n1` are 17.9% (active) and 58%.
On the same counts, the results for `CCOC(=O)C1CCCN(c2ccc([N+](=O)[O-])c3nonc23)C1` (stereo unspecified) are 29.3% (active) and 67.6%.
For the molecule `CC1CCCN(CCC(=O)c2ccc(Br)cc2)C1` (stereo unspecified), the inhibition was 72.2% (active) under setting [1] and 84.5% under setting [2].
The like results for `O=C(NC(=S)N1CCCC1)c1ccc(-c2ccccc2)cc1` were, in that order, 44.2% (active) and 47%.
On the same counts, the results for `CCN(CC)C(=S)NC(=O)c1ccc(Cl)cc1` are 0.912% (inactive) and 0.451%.
The like results for `CC1=Nc2c(ccc3cccnc23)C1(C)C` were, in that order, 8.5% (active) and 35.9%.
As to `O=S1(=O)C=C(Sc2nc3ccccc3s2)c2ccccc21`, the inhibition was 100% (active) under setting [1] and 99.8% under setting [2].
Turning to `CCOC(=O)C(Cc1ccccc1)C(=O)Nc1cccc2ccccc12` (stereo unspecified), the inhibition is -0.257% (inactive) under setting [1] and -5.18% under setting [2].
The like results for `Cc1ccc(C(=O)Nc2ccc([N+](=O)[O-])cc2C)cc1I` were, in that order, 97.4% (active) and 83.2%.
The like results for `CC(C)(C)c1cc(Cl)c(O)c(NC(=S)NC(=O)c2cccc3ccccc23)c1` were, in that order, 80.4% (active) and 78.3%.
On the same counts, the results for `COc1ccccc1C(=O)Nc1sc2c(c1C(=O)NCc1ccco1)CCC2` are 3.89% (inactive) and -6.54%.
For the molecule `COC(=O)COc1ccc(NC(=O)c2ccccc2Br)cc1`, the inhibition under setting [1] is 76.3% (active) and the inhibition under setting [2] worked out at 91.1%.
On the same counts, the results for `Cc1ccc2sc(NNC(=O)c3cc4ccccc4oc3=O)nc2c1C` are 3.35% (active) and 33.4%.
Consider `CCC(=O)Nc1nnc(-c2ccc(C)cc2C)o1`, for which the inhibition under setting [1] was 0.727% (inactive) and the inhibition under setting [2] was determined as 13.4%.
On the same counts, the results for `CCOC(=O)c1cnc(-n2nc(C)cc2C)nc1NCCc1ccccc1` are 101% (active) and 101%.
On the same counts, the results for `Cc1cc(OCC(=O)NC2C3CC4CC(C3)CC2C4)cc(C)c1Br` (stereo unspecified) are 98.6% (active) and 72%.
On the same counts, the results for `Cc1ccc(Nc2ccc(-n3ccnc3)nn2)cc1Cl` are 42% (active) and 27.3%.
Take `COc1ccc(-c2nnc(SCC(=O)NCCc3ccccc3)o2)cc1`: the inhibition under setting [1] was 93.3% (active) and the inhibition under setting [2] was 88.5%.
The like results for `CCOc1ccc(NC(=O)CSc2nnc(-c3ccccc3Cl)o2)cc1` were, in that order, 13.5% (inactive) and -1.29%.
The like results for `Cc1cc(NC(=O)CSc2nnnn2-c2ccccc2C)no1` were, in that order, 56.3% (active) and 88.3%.
The like results for `COc1ccc(-n2c(C)nc3sc4c(c3c2=O)CCCC4)cc1` were, in that order, -4.71% (inactive) and -14.1%.
On to `COCCNS(=O)(=O)c1ccc(-c2ccc(C)cc2)cc1`, for which the inhibition is 98.6% (active) under setting [1] and 98.3% under setting [2].
The like results for `CCOc1ccc(Nc2nc(-c3ccccn3)cs2)cc1` were, in that order, 89.5% (active) and 92%.
On the same counts, the results for `COC(=O)c1ccc(CSc2nnc(-c3ccncc3)o2)o1` are 14.3% (active) and 39.6%.
The like results for `CCc1ccc(/C=c2\s/c(=C/C(=O)C(C)(C)C)[nH]c2=O)cc1` were, in that order, 99.8% (active) and 99.5%.
As to `CC(=O)OCC#CCSc1nnc(-c2ccc(Br)cc2)o1`, the inhibition is 49.2% (active) under setting [1] and 48% under setting [2].
On the same counts, the results for `O=C(Nc1ccc(-c2nc3ccccc3c(=O)o2)cc1)c1ccccc1I` are 78.1% (active) and 85.2%.
For `COC(=O)COc1ccc(NC(=O)c2ccc(-c3ccccc3)cc2)cc1`, the inhibition under setting [1] is 99.4% (active) and the inhibition under setting [2] was 100%.
`O=C(Nc1nnc(-c2ccc(Cl)cc2)o1)c1ccccc1F`: the inhibition is 82% (active) under setting [1] and 89.7% under setting [2].
Regarding `O=[N+]([O-])c1ccc(/C=N/n2c(CO)nc3ccccc32)s1`, the inhibition runs as follows: under setting [1], 96.6% (active); under setting [2], 97.7%.
On the same counts, the results for `Cc1ccccc1C(=O)Nc1nnc(-c2ccco2)o1` are 47.6% (active) and 71.5%.
The like results for `CC(=O)c1ccc(NC(=O)NC(C)C23CC4CC(CC(C4)C2)C3)cc1` (stereo unspecified) were, in that order, 98.3% (active) and 94.8%.
The like results for `COC(=O)COc1ccc2cc(-c3ccc(OC)c(OC)c3)c(=O)oc2c1` were, in that order, 26.7% (active) and 45%.
Consider `CC(C)Cn1c(N2CCN(Cc3ccc(Cl)c(Cl)c3)CC2)nc2c1c(=O)[nH]c(=O)n2C`, for which the inhibition reads like this: under setting [1], 7.43% (active); under setting [2], 34.1%.
On the same counts, the results for `O=C(Nc1ccccc1-c1ccccc1)C(Cl)(Cl)Cl` are 100% (active) and 99.6%.
On the same counts, the results for `CCN(CC)c1ccc(NC(=S)NCCc2ccc(OC)c(OC)c2)cc1` are 91.5% (active) and 100%.
On the same counts, the results for `O=C(Nc1nnc(-c2ccc(Cl)cc2)o1)c1ccc([N+](=O)[O-])o1` are 98.3% (active) and 98.8%.
For the molecule `CCOC(=O)CSc1nc(-c2ccccc2)ns1`, the inhibition is, setting by setting: under setting [1], 51.6% (active); under setting [2], 86.5%.
On the same counts, the results for `O=C1c2ccccc2C(=O)N1CCCCN(C(=O)c1cc([N+](=O)[O-])cc([N+](=O)[O-])c1)c1ccc(Cl)cc1` are 97.2% (active) and 92.5%.
The like results for `O=C(Oc1cccc2cccnc12)c1ccc(Cl)c(S(=O)(=O)N2CCOCC2)c1` were, in that order, 100% (active) and 101%.
The like results for `COc1ccc(Cn2c(=O)c3c(n4cnnc24)-c2ccccc2CC32CCCCC2)cc1` were, in that order, 21.7% (inactive) and 2.83%.
On to `O=C(NC1CCCCC1)N1CCN(Cc2ccc3c(c2)OCO3)CC1`, for which the inhibition by setting is: under setting [1], 99.4% (active); under setting [2], 100%.
The like results for `NC1CCN(c2c(F)cc3c(=O)c(C(=O)O)cn(C4CC4)c3c2Cl)C1` (stereo unspecified) were, in that order, 99.8% (active) and 100%.
On the same counts, the results for `CO[C@H]1C=CO[C@@]2(C)Oc3c(C)c(O)c4c(O)c(c5c(c4c3C2=O)=NC2(CCN(CC(C)C)CC2)N=5)NC(=O)C(C)=CC=C[C@H](C)[C@H](O)[C@@H](C)[C@@H](O)[C@@H](C)[C@H](OC(C)=O)[C@@H]1C` are 100% (active) and 101%.
On the same counts, the results for `Cn1c(NC(=S)Nc2ccccc2)nc2ccccc21` are 21.4% (active) and 48.5%.
As to `CCOC(=O)COc1cc2oc(=O)cc(CC)c2cc1Cl`, the inhibition reads like this: under setting [1], 6.17% (inactive); under setting [2], 26.9%.
On to `CC(C)(C)C(=O)NC(=S)NNC(=O)C(c1ccccc1)c1ccccc1`, for which the inhibition runs as follows: under setting [1], 44.9% (active); under setting [2], 30.8%.
On the same counts, the results for `c1ccc(Nc2nc(-c3ccccn3)cs2)cc1` are 88.2% (active) and 91.8%.
On the same counts, the results for `Cc1cc(Nc2ccc(C)c(Cl)c2)n2ncc(-c3ccccc3)c2n1` are -7.72% (inactive) and 1.18%.
On to `O=C(CSc1nnc(Cc2ccccc2)o1)Nc1nccs1`, for which the inhibition under setting [1] was 1.22% (inactive) and the inhibition under setting [2] was -3.79%.
The like results for `O=C(Nc1ccc2c(c1)OCCO2)c1cccc2nc3ccccc3nc12` were, in that order, 97.2% (active) and 96.7%.
The like results for `CCOC(=O)COc1ccc(C=C2Oc3cc(OC)ccc3C2=O)cc1` were, in that order, 60.8% (active) and 79.9%.
On the same counts, the results for `CCOc1cc(CNCc2ccccc2OCc2ccccc2)cc(Cl)c1OCC` are 9.66% (inactive) and -13.6%.
Consider `COc1ccc(-c2c(C)oc3cc(OCC(=O)OC(C)C)ccc3c2=O)cc1OC`, for which the inhibition was 13.8% (active) under setting [1] and 67.7% under setting [2].
The like results for `CCOC(=O)c1c(NC(=O)COc2ccc(C(C)C)cc2)sc2c1CCC2` were, in that order, 44.6% (active) and 99.6%.
On the same counts, the results for `Cc1ccc(-c2nnc(N3CCN(C(=O)c4ccco4)CC3)c3ccccc23)cc1` are 3.3% (inactive) and -1.04%.
The like results for `Cc1ccc(-c2nnc(NC(=O)c3ccc(Cl)s3)o2)c(C)c1` were, in that order, 86.1% (active) and 75.4%.
As to `Cc1ccccc1C(=O)Nc1sc2c(c1C(=O)NCCO)CCC(C(C)(C)C)C2` (stereo unspecified), the inhibition is, setting by setting: under setting [1], 5.07% (inactive); under setting [2], -17.9%.
For `Cc1ccc(-c2csc(Nc3ccc(C(=O)O)c(O)c3)n2)cc1`, the inhibition is 94.8% (active) under setting [1] and 94.9% under setting [2].
Regarding `COC(=O)COc1ccc2c(=O)c(-c3ccccc3Cl)c(C)oc2c1`, the inhibition runs as follows: under setting [1], 74.9% (active); under setting [2], 95.5%.
Take `CCOC(=O)COc1ccc2c(C#N)c3ccccn3c2c1`: the inhibition is, setting by setting: under setting [1], -0.849% (inactive); under setting [2], 22.1%.
